Here are results for four compounds from PubChem BioAssay (EPA / NIEHS).

The nature of assay [1]: ATG_GAL4_TRANS: Attagene TRANS-FACTORIAL HepG2 Assay for GAL4 (Internal Marker) (AID 2282976; active means hit-call score of the fitted dose curve at least 0.9, where 1 is the maximum). The conditions noted are these: HepG2 Attagene TRANS GAL4 internal marker reporter. Put shortly: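 HepG2 cells transiently transfected with multiplexed GAL4-UAS reporter constructs were dosed for 24 h. Reporter mRNA was measured by RT-PCR, 6-FAM primer extension, HpaI digestion and capillary electrophoresis, and gain of signal was fitted relative to DMSO.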

The target in assay [2] is Glucocorticoid receptor (Homo sapiens) (UniProt P04150). In words: ATG_GR_TRANS: Attagene TRANS-FACTORIAL HepG2 Assay for human Glucocorticoid Receptor (GR) (AID 2282978; active means hit-call score of the fitted dose curve at least 0.9, where 1 is the maximum;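 further: activators score as hits since higher reporter transcript over DMSO is fitted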). The conditions noted are these: HepG2 Attagene TRANS GR reporter, mRNA transcription. Put shortly: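 Transiently transfected HepG2 cells express chimeric NR-GAL4 proteins acting on GAL4-UAS reporter units. Compounds are applied for 24 h. mRNA induction over DMSO is measured by capillary electrophoresis.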
Glucocorticoid receptor (Homo sapiens), sequence (P04150 whole entry, looked up, the tested form may be a part): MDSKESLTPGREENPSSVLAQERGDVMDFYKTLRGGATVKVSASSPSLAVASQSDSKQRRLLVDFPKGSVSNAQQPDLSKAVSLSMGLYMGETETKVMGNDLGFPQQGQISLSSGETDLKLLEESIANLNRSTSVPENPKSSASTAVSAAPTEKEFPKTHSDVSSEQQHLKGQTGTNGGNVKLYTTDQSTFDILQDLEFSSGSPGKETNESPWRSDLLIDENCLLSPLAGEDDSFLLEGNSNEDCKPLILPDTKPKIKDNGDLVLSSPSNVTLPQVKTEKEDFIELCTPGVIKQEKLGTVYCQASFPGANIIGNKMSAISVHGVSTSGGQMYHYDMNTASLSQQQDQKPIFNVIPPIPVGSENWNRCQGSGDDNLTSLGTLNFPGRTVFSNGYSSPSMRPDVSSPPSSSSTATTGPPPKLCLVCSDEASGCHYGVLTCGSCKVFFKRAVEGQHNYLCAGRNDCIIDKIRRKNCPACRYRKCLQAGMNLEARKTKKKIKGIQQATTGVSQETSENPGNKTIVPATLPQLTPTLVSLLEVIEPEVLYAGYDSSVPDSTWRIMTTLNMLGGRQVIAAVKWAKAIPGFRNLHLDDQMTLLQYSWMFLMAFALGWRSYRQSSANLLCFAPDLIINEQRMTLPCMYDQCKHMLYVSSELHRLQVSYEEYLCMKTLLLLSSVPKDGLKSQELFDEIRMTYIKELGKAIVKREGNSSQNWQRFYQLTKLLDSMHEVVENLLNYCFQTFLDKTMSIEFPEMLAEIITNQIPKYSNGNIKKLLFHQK

Assay [3] addresses Oxysterols receptor LXR-alpha (Homo sapiens) (UniProt Q13133). Put plainly: ATG_LXRa_TRANS: Attagene TRANS-FACTORIAL HepG2 Assay for human Liver X Receptor alpha (LXRa) (AID 2282980; active means hit-call score of the fitted dose curve at least 0.9, where 1 is the maximum). The conditions noted are these: HepG2 Attagene TRANS reporter, LXRa transactivation. In a few lines:
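HepG2 cells were transiently transfected with multiplexed reporter units driven by chimeric LXRa–GAL4 fusion proteins, then dosed for 24 h. Reporter mRNA was quantified by RT-PCR, fluorescent labelling and capillary electrophoresis; gain of signal fitted against DMSO baseline.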

Assay [4] deals with Oxysterols receptor LXR-beta (Homo sapiens) (UniProt P55055). Put plainly: ATG_LXRb_TRANS: Attagene TRANS-FACTORIAL HepG2 Assay for human Liver X Receptor beta (LXRb) (AID 2282981; active means hit-call score of the fitted dose curve at least 0.9, where 1 is the maximum). The following applies: HepG2 Attagene TRANS GAL4-LXRb reporter, mRNA. Put shortly: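 Cells: HepG2, transiently transfected with GAL4-UAS reporter units plus LXRb-Gal4 fusion. Treatment: 24 h. Detection: reporter mRNA by RT-PCR, 6-FAM labelling, HpaI digestion, capillary electrophoresis.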
Oxysterols receptor LXR-beta (Homo sapiens), sequence (P55055 whole entry, looked up, the tested form may be a part): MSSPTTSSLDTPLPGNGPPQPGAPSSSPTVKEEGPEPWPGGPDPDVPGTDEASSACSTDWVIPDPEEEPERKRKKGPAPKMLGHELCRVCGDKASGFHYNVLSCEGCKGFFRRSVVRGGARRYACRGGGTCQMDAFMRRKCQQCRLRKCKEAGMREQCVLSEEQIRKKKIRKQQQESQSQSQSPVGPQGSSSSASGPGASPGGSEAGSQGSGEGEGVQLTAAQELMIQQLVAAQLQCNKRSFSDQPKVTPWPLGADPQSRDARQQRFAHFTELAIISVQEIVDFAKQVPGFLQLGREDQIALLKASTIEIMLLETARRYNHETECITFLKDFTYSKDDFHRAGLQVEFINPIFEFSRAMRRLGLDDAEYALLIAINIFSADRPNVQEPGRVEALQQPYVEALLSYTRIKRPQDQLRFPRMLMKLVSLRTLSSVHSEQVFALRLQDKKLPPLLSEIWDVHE

The nature of assay [5]: ATG_M_06_TRANS: Attagene TRANS-FACTORIAL HepG2 Assay for M06 Transcription Factor (Internal Marker) (AID 2282983; active means hit-call score of the fitted dose curve at least 0.9, where 1 is the maximum;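 further: reporter transcript level by RT-PCR then capillary electrophoresis fluorescence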). The conditions noted are these: HepG2 Attagene TRANS M06 internal marker reporter. Put shortly: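 HepG2 cells transiently transfected with multiplexed GAL4-UAS reporter transcription units; after 24 h compound exposure, reporter mRNA measured by RT-PCR, FAM-labelled primer extension, HpaI digestion and capillary electrophoresis. Gain-of-signal fitted versus DMSO baseline; background control readout.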

A short description of assay [6]: ATG_M_32_TRANS: Attagene TRANS-FACTORIAL HepG2 Assay for M32 Transcription Factor (Internal Marker) (AID 2282984; active means hit-call score of the fitted dose curve at least 0.9, where 1 is the maximum). The following applies: HepG2 Attagene TRANS M32 internal marker reporter. Put shortly: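 Using transiently transfected HepG2 cells exposed to test chemicals for 24 h, reporter transcripts are converted to labelled cDNA fragments and quantified by capillary electrophoresis. DMSO defines the activity baseline.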

The target of assay [7] is Nuclear receptor subfamily 4 group A member 2 (Homo sapiens) (UniProt P43354). Put plainly: ATG_NURR1_TRANS: Attagene TRANS-FACTORIAL HepG2 Assay for human Nuclear Receptor Related Protein 1 (NURR1) (AID 2282985; active means hit-call score of the fitted dose curve at least 0.9, where 1 is the maximum). The following applies: HepG2 Attagene TRANS reporter, mRNA readout. In a few lines: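 Cells: HepG2, transiently transfected. Exposure: 24 h. Detection: fluorescence of labelled RT-PCR products separated by capillary electrophoresis; upward fit versus DMSO.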
Nuclear receptor subfamily 4 group A member 2 (Homo sapiens), sequence (P43354 whole entry, looked up): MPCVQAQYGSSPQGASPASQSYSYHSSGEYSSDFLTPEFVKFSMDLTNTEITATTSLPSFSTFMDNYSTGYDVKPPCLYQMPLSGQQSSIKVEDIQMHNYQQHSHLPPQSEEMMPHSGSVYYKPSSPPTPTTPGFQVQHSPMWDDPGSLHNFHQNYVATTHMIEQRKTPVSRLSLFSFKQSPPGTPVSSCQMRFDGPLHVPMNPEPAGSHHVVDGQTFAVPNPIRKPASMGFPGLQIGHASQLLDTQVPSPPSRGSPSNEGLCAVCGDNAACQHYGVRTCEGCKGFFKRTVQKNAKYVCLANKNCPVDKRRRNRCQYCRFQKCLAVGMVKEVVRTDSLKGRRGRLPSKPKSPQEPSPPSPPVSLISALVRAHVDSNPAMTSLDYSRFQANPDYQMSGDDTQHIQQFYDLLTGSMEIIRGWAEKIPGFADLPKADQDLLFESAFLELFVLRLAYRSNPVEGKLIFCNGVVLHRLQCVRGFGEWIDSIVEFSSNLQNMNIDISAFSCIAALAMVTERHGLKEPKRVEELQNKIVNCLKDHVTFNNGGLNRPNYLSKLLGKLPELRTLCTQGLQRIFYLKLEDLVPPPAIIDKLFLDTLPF

Assay [8] deals with Transcriptional activator Myb (Homo sapiens) (UniProt P10242). In words: ATG_Myb_CIS: Attagene CIS-FACTORIAL HepG2 Assay for human Myeloblastosis (Myb) Proto-Oncogene Transcription Factor (AID 2282986). The following applies: HepG2 Attagene CIS-FACTORIAL Myb reporter transcription; actives raise or lower the signal. Put shortly: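 Using HepG2 liver cells bearing transiently transfected cis-promoter reporter constructs, the assay measures induction or loss of reporter mRNA after 24 hours of dosing. Detection used fluorescently labeled RT-PCR products separated by capillary electrophoresis.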
Transcriptional activator Myb (Homo sapiens), sequence (P10242 whole entry, looked up): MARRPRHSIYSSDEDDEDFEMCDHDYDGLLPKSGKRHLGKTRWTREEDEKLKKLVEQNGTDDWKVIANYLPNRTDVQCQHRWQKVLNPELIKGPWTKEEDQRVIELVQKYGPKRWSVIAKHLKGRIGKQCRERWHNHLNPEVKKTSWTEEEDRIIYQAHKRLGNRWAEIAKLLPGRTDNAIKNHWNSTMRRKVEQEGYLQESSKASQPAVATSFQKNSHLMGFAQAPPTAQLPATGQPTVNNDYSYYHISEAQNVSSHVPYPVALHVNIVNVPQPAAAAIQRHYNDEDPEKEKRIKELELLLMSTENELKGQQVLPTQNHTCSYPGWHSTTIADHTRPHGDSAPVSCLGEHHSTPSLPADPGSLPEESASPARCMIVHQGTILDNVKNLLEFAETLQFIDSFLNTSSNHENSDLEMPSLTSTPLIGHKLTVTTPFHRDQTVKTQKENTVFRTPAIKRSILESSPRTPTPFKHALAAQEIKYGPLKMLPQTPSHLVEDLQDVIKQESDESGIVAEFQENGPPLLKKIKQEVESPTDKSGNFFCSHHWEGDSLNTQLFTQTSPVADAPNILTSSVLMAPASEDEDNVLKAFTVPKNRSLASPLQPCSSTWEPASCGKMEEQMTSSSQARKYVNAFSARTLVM

The target in assay [9] is Nuclear respiratory factor 1 (Homo sapiens) (UniProt Q16656). Put plainly: ATG_NRF1_CIS: Attagene CIS-FACTORIAL HepG2 Assay for human Nuclear Respiratory Factor 1 (NRF1) Orphan Gene (AID 2282987). The following applies: HepG2 NRF1 cis-element reporter, Attagene multiplex; actives raise or lower the signal. Put shortly: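 Reporter mRNA induction or loss in HepG2 cells after 24 h dosing; cis-regulated reporter constructs report endogenous transcription-factor activity. Quantified by RT-PCR/capillary electrophoresis fluorescence, DMSO-referenced.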
Nuclear respiratory factor 1 (Homo sapiens), sequence (Q16656 whole entry, looked up): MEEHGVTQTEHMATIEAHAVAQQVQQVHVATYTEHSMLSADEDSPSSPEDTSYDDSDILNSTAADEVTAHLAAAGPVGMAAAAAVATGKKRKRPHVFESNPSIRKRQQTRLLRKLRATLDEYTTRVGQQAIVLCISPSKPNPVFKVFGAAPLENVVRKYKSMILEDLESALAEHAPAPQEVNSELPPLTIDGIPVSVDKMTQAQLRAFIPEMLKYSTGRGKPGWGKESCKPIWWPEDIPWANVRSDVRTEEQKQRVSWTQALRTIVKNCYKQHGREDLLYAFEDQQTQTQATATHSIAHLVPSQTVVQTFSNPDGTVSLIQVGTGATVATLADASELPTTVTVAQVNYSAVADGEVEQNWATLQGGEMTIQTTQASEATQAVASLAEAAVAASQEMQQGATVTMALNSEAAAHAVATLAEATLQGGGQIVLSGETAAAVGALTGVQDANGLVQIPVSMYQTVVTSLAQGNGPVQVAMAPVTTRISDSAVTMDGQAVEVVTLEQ

Assay [10] addresses Myc proto-oncogene protein (Homo sapiens) (UniProt P01106). Put plainly: ATG_Myc_CIS: Attagene CIS-FACTORIAL HepG2 Assay for human Myelocytomatosis (Myc) Proto-Oncogene Transcription Factor (AID 2282990). The conditions noted are these: HepG2, Attagene cis-reporter transcription factor activity; actives raise or lower the signal. Put shortly: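 HepG2, transient MRTU transfection (cis promoters, endogenous TFs); 24 h dosing; TriZol RNA → oligo(dT) RT → PCR → 6-FAM primer extension → HpaI cut → CE. Bidirectional fit vs DMSO.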

A short description of assay [11]: ATG_NRF2_ARE_CIS: Attagene CIS-FACTORIAL HepG2 Assay for human Nuclear Factor Erythroid 2 Related Factor 2 (NFR2) response to Antioxidant Response Elements (ARE) (AID 2282992).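 On AC50: reporter mRNA level measured by RT-PCR and capillary electrophoresis fluorescence.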 The conditions noted are these: HepG2 Attagene ARE/NRF2 reporter, transcription factor activity; actives raise or lower the signal. In a few lines: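 Multiplexed reporter mRNA profiling in HepG2 after a 24 h chemical exposure. Curves fitted in both directions relative to DMSO negative control.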

The nature of assay [12]: ATG_Oct_MLP_CIS: Attagene CIS-FACTORIAL HepG2 Assay for human Octamer-Binding Transcription Factor (Oct) (AID 2282993). The conditions noted are these: HepG2 Attagene cis-factorial Oct reporter, mRNA; actives raise or lower the signal. In a few lines: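 Using HepG2 cells bearing transfected cis-reporter constructs, mRNA induction was read after 24 h by fluorescent RT-PCR and capillary electrophoresis, with DMSO defining baseline for gain- or loss-of-signal fits.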

The target of assay [13] is Cellular tumor antigen p53 (Homo sapiens) (UniProt P04637). Put plainly: ATG_p53_CIS: Attagene CIS-FACTORIAL HepG2 Assay for human p53 Transcription Factor (AID 2282994). The conditions noted are these: HepG2 p53 cis-element reporter, Attagene mRNA; actives raise or lower the signal. In a few lines:
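Multiplexed reporter mRNA assay in human HepG2 liver cells; cis-regulated units report endogenous factor activity. Values come from bidirectional curve fitting against DMSO negative control after 24 h treatment.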

Assay [14] can be described thus: BSK_3C_TissueFactor: BioMAP Diversity Plus: 3C Assay for Tissue Factor Biomarker Activity (AID 2282997). The following applies: BioMAP 3C HUVEC, tissue factor biomarker readout; actives raise or lower the signal. In a few lines: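 Primary human umbilical vein endothelial cells in the 3C system were exposed to test chemical for 24 h, then Tissue Factor measured by ELISA. Activity was fitted bidirectionally against DMSO as negative control and baseline.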

A short description of assay [15]: BSK_3C_uPAR: BioMAP Diversity Plus: 3C Assay for Urokinase-type plasminogen activator receptor (uPAR) Biomarker Activity (AID 2282998). The conditions noted are these: BioMAP 3C HUVEC, uPAR biomarker ELISA; actives raise or lower the signal. Put shortly: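 In this endothelial cell-based assay, human umbilical vein primary cells were treated with chemicals and harvested at 24 h. uPAR was quantified using ELISA, with gains or losses fitted relative to DMSO controls.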
For orientation: ELISA stands for enzyme-linked immunosorbent assay.

Assay [16] has as its target Hepatocyte nuclear factor 4-alpha (Homo sapiens) (UniProt P41235). In words: ATG_HNF4a_TRANS: Attagene TRANS-FACTORIAL HepG2 Assay for human Hepatocyte Nuclear Factor 4 alpha (HNF4a) (AID 2282982; active means hit-call score of the fitted dose curve at least 0.9, where 1 is the maximum). The following applies: HepG2 HNF4a transactivation reporter, mRNA readout. In a few lines:
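Transfected HepG2 reporter cells are dosed for 24 h; reporter RNA is reverse-transcribed, amplified, fluorescently labelled and HpaI-digested before CE sizing. Positive-direction fit against DMSO.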

A short description of assay [17]: ATG_NFI_CIS: Attagene CIS-FACTORIAL HepG2 Assay for human Nuclear Factor I (NFI) (AID 2282989). The conditions noted are these: HepG2 cis-regulatory reporter, NFI response element transcription; actives raise or lower the signal. In a few lines:
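Transfected HepG2 liver cells, exposed 24 h, supplied total RNA for oligo(dT) reverse transcription and reporter-specific PCR. Labelled, HpaI-cut fragments were sized by capillary electrophoresis; DMSO set the baseline for bidirectional fitting.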

Assay [18] is described as follows: ATG_NF_kB_CIS: Attagene CIS-FACTORIAL HepG2 Assay for human Nuclear Factor Kappa B (NF-kB) (AID 2282991). The following applies: HepG2 Attagene cis-factorial NF-kB reporter mRNA; actives raise or lower the signal. In a few lines: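 DMSO served as negative control and baseline for bidirectional curve fitting. Transiently transfected HepG2 cells were dosed for 24 h, then reporter transcripts were measured by RT-PCR with capillary electrophoresis detection.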

Results filed as inconclusive are left out. Calls of active or inactive are those of the source. How the source made its calls, unless noted: active means hit-call score of the fitted dose curve at least 0.9, where 1 is the maximum; inactive means score below 0.9.

Myc proto-oncogene protein (Homo sapiens), sequence (P01106 whole entry, looked up): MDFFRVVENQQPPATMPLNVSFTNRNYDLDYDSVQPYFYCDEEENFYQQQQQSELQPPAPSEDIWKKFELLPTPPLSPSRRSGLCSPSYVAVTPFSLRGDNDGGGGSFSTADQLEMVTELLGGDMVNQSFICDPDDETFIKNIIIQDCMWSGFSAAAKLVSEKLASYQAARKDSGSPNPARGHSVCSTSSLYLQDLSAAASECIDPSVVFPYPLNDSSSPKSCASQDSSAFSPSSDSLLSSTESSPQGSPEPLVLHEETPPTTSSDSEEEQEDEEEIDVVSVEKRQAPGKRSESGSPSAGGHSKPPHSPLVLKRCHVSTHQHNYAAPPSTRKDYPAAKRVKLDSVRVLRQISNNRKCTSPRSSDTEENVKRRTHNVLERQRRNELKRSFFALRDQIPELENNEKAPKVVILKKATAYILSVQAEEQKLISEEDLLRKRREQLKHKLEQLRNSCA
Cellular tumor antigen p53 (Homo sapiens), sequence (P04637 whole entry, looked up): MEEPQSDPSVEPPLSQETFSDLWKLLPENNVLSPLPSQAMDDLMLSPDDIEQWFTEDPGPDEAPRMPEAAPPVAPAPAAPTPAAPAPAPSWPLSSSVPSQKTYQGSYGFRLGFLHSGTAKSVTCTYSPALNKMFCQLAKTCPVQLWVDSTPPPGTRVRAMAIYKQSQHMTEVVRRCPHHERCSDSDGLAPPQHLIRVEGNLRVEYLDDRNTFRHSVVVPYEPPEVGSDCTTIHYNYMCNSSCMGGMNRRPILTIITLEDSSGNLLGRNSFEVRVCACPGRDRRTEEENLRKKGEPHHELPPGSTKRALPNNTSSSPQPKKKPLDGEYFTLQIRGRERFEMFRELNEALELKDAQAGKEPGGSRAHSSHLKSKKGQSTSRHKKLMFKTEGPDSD
Hepatocyte nuclear factor 4-alpha (Homo sapiens), sequence (P41235 whole entry, looked up): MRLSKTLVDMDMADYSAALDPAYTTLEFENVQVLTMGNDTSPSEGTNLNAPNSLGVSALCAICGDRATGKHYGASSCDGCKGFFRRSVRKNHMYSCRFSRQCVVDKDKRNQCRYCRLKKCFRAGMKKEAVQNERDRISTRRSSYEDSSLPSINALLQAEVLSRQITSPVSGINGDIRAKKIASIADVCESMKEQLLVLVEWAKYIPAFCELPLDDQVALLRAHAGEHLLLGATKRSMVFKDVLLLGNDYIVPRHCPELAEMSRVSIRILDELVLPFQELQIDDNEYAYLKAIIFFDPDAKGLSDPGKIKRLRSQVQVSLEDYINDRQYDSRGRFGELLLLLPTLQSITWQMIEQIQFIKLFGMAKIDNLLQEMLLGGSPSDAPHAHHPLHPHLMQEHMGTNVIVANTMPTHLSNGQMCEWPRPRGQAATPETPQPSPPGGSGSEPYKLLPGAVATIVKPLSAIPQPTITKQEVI
Oxysterols receptor LXR-alpha (Homo sapiens), sequence (Q13133 whole entry, looked up, the tested form may be a part): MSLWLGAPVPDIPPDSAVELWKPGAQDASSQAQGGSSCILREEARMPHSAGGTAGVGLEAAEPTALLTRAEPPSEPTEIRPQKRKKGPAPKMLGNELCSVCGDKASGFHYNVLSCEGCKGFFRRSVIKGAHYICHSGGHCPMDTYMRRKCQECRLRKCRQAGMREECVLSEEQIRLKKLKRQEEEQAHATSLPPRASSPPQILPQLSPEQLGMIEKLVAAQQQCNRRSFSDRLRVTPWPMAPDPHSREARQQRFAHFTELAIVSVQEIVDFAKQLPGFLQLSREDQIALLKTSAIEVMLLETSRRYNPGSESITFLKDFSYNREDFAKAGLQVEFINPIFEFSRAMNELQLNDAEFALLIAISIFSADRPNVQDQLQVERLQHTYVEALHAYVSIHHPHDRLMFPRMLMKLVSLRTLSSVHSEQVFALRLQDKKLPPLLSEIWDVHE

As usually defined, the AC50 is the concentration giving half of the maximal activity seen. For the compound `CC1(C)CCC(=Cc2ccc(Cl)cc2)C1(O)Cn1cncn1` (stereo not given), the compound was called inactive in assay [1], in assay [2], in assay [3], in assay [4], in [5] and in assay [6]. Moreover, the compound was called inactive in assay [7], in [8], in assay [9], in assay [10], in assay [13] and in [14]. In [15], the outcome was inactive. Moreover, the concentration at half-maximal activity (AC50) in assay [11] was 3.91 µM (active); in assay [12] it was 13.3 µM (active).

As for `CC(C)Oc1cccc(NC(=O)c2ccccc2C(F)(F)F)c1`, the compound was classed as inactive in assay [2], in assay [3], in [4], in assay [16], in assay [6] and in [7]. The result in assay [8], in [9], in assay [10], in [13], in assay [14] and in assay [15] was inactive. In addition, the AC50 in assay [11] is 6.33 µM (active); in assay [12] it was 11.7 µM (active).

Regarding `Cc1c(COC(=O)[C@@H]2[C@H](/C=C(\Cl)C(F)(F)F)C2(C)C)cccc1-c1ccccc1`, the result in assay [1], in [16], in assay [5], in [6], in [7] and in assay [8] was inactive. Further, the compound was classed as inactive in assay [9], in assay [17], in [10], in [18], in assay [11] and in assay [12]. The result in assay [13], in [14] and in assay [15] was inactive.

For the compound `N#Cc1c[nH]cc1-c1cccc2c1OC(F)(F)O2`, the result in assay [1], in assay [2], in assay [3], in [4], in [16] and in assay [5] was inactive. Moreover, the result in assay [6], in assay [8], in [9], in assay [10], in assay [13] and in assay [14] was inactive. For the same compound, the half-maximal activity concentration (AC50) in assay [7] is 7.82 µM (active); in assay [11], 13.2 µM (active); in assay [12], 13.9 µM (active); in assay [15], 12.8 µM (active).
